The whole screen tested about 340,000 compounds, of which about 2,100 (0.62%) were called active.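 Rule for the calls: active = first-screen hits whose inhibition reached a set limit at any dose in the follow-up dose series; inconclusive = inhibition above the set first-screen limit but never retested; inactive = the rest.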 A selection follows. Measured potencies and affinities stand elsewhere.
Target: Rac GTPase-activating protein 1 (Homo sapiens) (UniProt Q9H0H5)
Assay: MgcRacGAP GTPase-activating activity inhibitors, confirmation, biochemical, ADP Hunter fluorescence, primary and confirmatory (AID 624330);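 note: fluorescence reports GDP produced by GAP-driven GTP hydrolysis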
Settings: MgcRacGAP-stimulated Rac1 GTP hydrolysis, at 30 µM, active compounds read high, GST-tagged Rac1 F28L mutant substrate

Sequence of Rac GTPase-activating protein 1 (Homo sapiens) (Q9H0H5 whole entry, looked up): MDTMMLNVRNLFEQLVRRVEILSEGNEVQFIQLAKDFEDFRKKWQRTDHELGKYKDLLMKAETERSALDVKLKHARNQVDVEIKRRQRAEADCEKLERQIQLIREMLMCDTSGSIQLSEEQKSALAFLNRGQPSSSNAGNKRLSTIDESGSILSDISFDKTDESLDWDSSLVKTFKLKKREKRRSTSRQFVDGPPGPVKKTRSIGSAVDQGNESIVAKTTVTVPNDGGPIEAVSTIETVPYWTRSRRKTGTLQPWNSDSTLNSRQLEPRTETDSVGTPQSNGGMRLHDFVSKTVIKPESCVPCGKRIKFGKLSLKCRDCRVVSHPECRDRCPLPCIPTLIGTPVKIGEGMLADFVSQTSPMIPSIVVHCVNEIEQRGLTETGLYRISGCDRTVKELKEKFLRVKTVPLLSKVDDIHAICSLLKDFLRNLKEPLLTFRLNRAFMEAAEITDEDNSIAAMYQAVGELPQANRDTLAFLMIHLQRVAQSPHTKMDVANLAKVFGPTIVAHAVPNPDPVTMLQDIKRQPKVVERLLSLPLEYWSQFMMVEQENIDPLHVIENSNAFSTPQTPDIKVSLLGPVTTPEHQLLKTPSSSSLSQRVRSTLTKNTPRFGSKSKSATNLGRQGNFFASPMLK

inhibition, inactive:
CCOc1cc(/C=C(\C#N)C(=O)Nc2ccccc2C(=O)O)ccc1OC(=O)c1ccc(C)cc1 12.7%
CCOC(=O)C1=C(N)n2c(s/c(=C\c3cccnc3)c2=O)=C(C#N)C1c1cccnc1 (stereo not given) 9.67%
CCOc1ccc(NC(=O)CN2CC(c3ccccc3)CC2=O)cc1 (stereo not given) 1.86%
CSc1cc(N2CCOCC2)nc(-c2ccccc2Cl)n1 2.89%
CCN1C(=O)[C@H]2[C@@H](c3ccc(-c4ccc(F)cc4)c(OC)c3)N[C@@](Cc3ccccc3)(C(=O)OC)[C@H]2C1=O 0.02%
OC(CN1CCN(C(c2ccccc2)c2ccccc2)CC1)c1ccccc1 (stereo not given) 8.44%
O=C(NCc1cccc(Cl)c1)C1CCC(=O)N(CCCN2CCCC2=O)C1 (stereo not given) 10.9%
CN(C(=O)c1cccc(C#CC(C)(C)O)c1)C1CCCN(Cc2ccccc2F)C1 (stereo not given) -6.83%
O=C(CSc1ccccc1)N1CCN(c2ccccc2)CC1 10.2%
COc1ccc(N2CCN(C(=O)CSc3ccccc3)CC2)cc1 17.2%
Cc1cnc(CNC(=O)c2ccc3oc(C(C)C)nc3c2)[nH]1 -0.66%
Cc1cc(Cl)c(OCCCn2cncn2)c(Br)c1 13.1%
Cc1cc(Cl)cc(Br)c1OCCCCn1cncn1 15.5%
O=c1c2ccccc2nnn1-c1ccccc1[N+](=O)[O-] 10.5%
COc1cc(C(=S)N2CCCC2)ccc1O 24.9%
COc1cc(C(=S)N2CCCCC2)ccc1O 13.6%
O=C(OCc1ccccc1)N1CCC2CC1c1cc(N3CCNCC3)ccc12 (stereo not given) 10.7%
Cn1c(=O)[nH]c(=O)c2c1nc(N1CCCCCC1)n2Cc1cccc2ccccc12 12.6%
CCOC(=O)C(Cc1ccccc1)NC(C)=O (stereo not given) -0.49%
CC(=O)NC(Cc1ccccc1)C(C)=O (stereo not given) 8.26%
COc1cc(CCC(=O)Nc2nnc(-c3cccnc3)s2)cc(OC)c1OC 9%
COc1ccccc1CNc1ccc(N2CCOCC2)c(C(=O)O)c1 11.4%
CCOC(=O)c1cc(NC(=O)c2cccs2)ccc1N1CCOCC1 10.9%
O=C(O)c1cc(NCc2cccs2)ccc1N1CCOCC1 8.2%
COC(=O)c1cc(NCc2c(F)cccc2Cl)ccc1N1CCOCC1 23.3%
Clc1cc(NCc2cccs2)ccc1N1CCOCC1 14.1%
COC(=O)c1cc(NC(=O)c2cccs2)ccc1N1CCOCC1 8.25%
CC(C)[C@H](NC(=O)c1ccccc1)C(=O)OCC(=O)N1CC2(C)CC1CC(C)(C)C2 (stereo not given in full) -5.69%
Cc1ccc(S(=O)(=O)N2CCN(c3nc(CN4CCCC4)nc4sc(C)c(C)c34)CC2)cc1 6.41%
CC(C)OC(=O)CSc1nnc(-c2ccc(Cl)cc2Cl)o1 9.06%
O=C1OCCC1=COCCCCCOC=C1CCOC1=O 3.03%
N#Cc1ccccc1NC(=O)CSc1n[nH]c(=O)n1C1CC1 -2.21%
COc1ccccc1CN1CCNC(=O)C1CC(=O)NCCc1cnccn1 (stereo not given) 4.17%
COc1ccccc1/C=N/NC(=O)C(C)Cn1cnc2ccccc21 (stereo not given) 2.07%
COc1cc(C(=O)NC(c2ccccc2)c2ccccc2)cc(OC)c1C 2.28%
COc1cc(NC(c2ccccc2)c2ccccc2)cc(OC)c1OC 11%
O=C(OCC(=O)N1CCN(S(=O)(=O)c2ccc(Cl)cc2)CC1)c1cccc(OC(F)F)c1 5.16%
O=C(c1ccc(O)c(Br)c1)c1cc(Br)ccc1O 4.27%
O=C(CCNC(=O)c1ccco1)Nc1ccccc1OC(F)F 5.22%
CCCC1=Nc2cc(C(=O)NCCCN3CCOCC3)ccc2Sc2ccccc21 10.2%
CC(Nc1ccc(Cl)cc1)c1cc(Cl)ccc1O (stereo not given) 7.06%
CCOc1ccc(NC(C)c2cc(Cl)ccc2O)cc1 (stereo not given) 15.5%
COC(=O)c1ccc(Nc2nc(-c3ccncc3)nc3ccccc23)cc1 4.52%
CCN1CCN(C(=O)C2CCN(C(=O)c3cc4sccc4n3CC)CC2)CC1 9.89%
FC(F)(F)c1cccc(N2Cc3ccccc3C2)c1 11.1%
CN1CCC(N2CCN(c3cccc(C(F)(F)F)c3)CC2)CC1 5.09%
O=C(C1CCC1)N1CCN(c2cccc(C(F)(F)F)c2)CC1 0.34%
FC(F)(F)c1cccc(CN2CCCCCC2)c1 26.2%
Oc1ccc(N=Nc2cccc(C(F)(F)F)c2)cc1C=Nc1ccc(N2CCOCC2)cc1 9.72%
O=C(N/N=C/c1ccccc1O)c1cccc(C(F)(F)F)c1 -1.42%
O=C(C1=C(O)C(=O)N(CCN2CCOCC2)C1c1ccccn1)c1cccs1 (stereo not given) 8.66%
COc1cc2c(cc1NC(=O)c1ccc(C)c([N+](=O)[O-])c1)oc1ccccc12 8.23%
CN(C)S(=O)(=O)c1ccc(C(=O)Nc2cccc(C(=O)O)c2)cc1 -1.04%
CCN(CC(=O)N1CCCCC1)S(=O)(=O)c1ccccc1 5.64%
CCOC(=O)C1CCN(C(=O)c2cccc(S(=O)(=O)N3CCc4ccccc43)c2)CC1 3.11%
CCCCNC(=O)C(CC)Sc1nc2sc(C(=O)OC)c(C)c2c(=O)n1N (stereo not given) 9.24%
CCCCOC(=O)c1nc(Cl)c(Cl)c(N)c1Cl -9.26%
O=C1C=C(Nc2cccc(O)c2)CC(c2ccco2)C1 (stereo not given) 9.63%
O=C1C=C(Nc2ccc(Cl)cc2)CC(c2ccco2)C1 (stereo not given) 5.91%
Oc1[nH]c2ccccc2c1N=Nc1ccc(F)cc1 4.29%
O=C(O)c1ccc(N=Nc2c(O)[nH]c3ccccc23)cc1 5.98%
CCN1CCN(S(=O)(=O)c2ccc(S(=O)(=O)NCC3CCCO3)cc2)CC1 (stereo not given) 1.86%
CCN1CCN(C(=O)NC2CCCCC2)CC1 30.1%
Cc1ccc[n+](CC(=O)c2ccc(Br)cc2)c1C -7.12%
Nc1ccccc1C=C1Cc2ccccc2C1=O 3.76%
CC(C)c1ccc(OCC(=O)NCc2ccco2)cc1 6.29%
O=C(NCc1ccco1)c1ccc(COc2ccc(Cl)cc2)cc1 -1.23%
Cc1noc(C)c1S(=O)(=O)Nc1ccc2c(c1)C(=O)N([C@H](C)CO)C[C@@H](C)[C@@H](CN(C)Cc1ccc3c(c1)OCO3)O2 1.37%
CC(=O)Nc1ccc(S(=O)(=O)N2CCC(N3CCCC3)CC2)cc1 18.2%
Cc1ncc([N+](=O)[O-])n1Cc1cccc2ccccc12 5.41%
CCCNC(=O)NC(=O)COC(=O)CNS(=O)(=O)/C=C/c1ccccc1 6.44%
Cn1sc2ccccc2c1=O 18%
O=c1c2ccccc2sn1-c1ccc(S(=O)(=O)N2CCCC2)cc1 21.2%
O=c1sc2ccccc2c(=O)n1Cc1ccccc1F 7.23%
COc1ccc(Cn2c(=O)sc3ccccc3c2=O)cc1 3.77%
Cc1ccc(Cn2c(=O)sc3ccccc3c2=O)cc1 5.22%
O=C(c1sc2ccccc2c1Cl)N1CCN(c2ccc(F)cc2)CC1 3.37%
COc1ccc(-n2c(=O)c3ccccc3c3ccccc3c2=O)cc1 11.5%
O=C(O)c1cn(-c2ccc(F)cc2)c(=O)c2ccccc12 8.79%
COc1ccc(NC(=O)COC(C)=O)cc1Cl 3.23%
CCOc1ccc(S(=O)(=O)NCCC(=O)NCC(c2cccs2)N(C)C)cc1 (stereo not given) 8.66%
C#CCNc1cc(C)nc2ncnn12 1.75%
CC(C)CNC(=S)N(CCO)Cc1cc2cc3c(cc2[nH]c1=O)OCO3 14.8%
CC(=C1SC(=S)NC1=O)c1ccccc1 -4.42%
O=C(/C=N/NC(=O)c1ccc(Cl)cc1Cl)c1ccccc1 15%
COc1ccccc1-n1c(SCC(=O)NC2CCCCC2)nc2c(c1=O)SCC2 12.8%
COc1ccc(C(=O)Nc2ccccc2NC(=O)c2ccco2)cc1OC 11%
C/C(=C\C(=O)c1ccc(F)cc1)Nc1ccc(N2CCOCC2)cc1 15.3%
CCCCNC(=S)Nc1ccc(Cl)cc1 8.23%
O=C(NCCNC(=O)Nc1ccc(Cl)cc1)Nc1ccc(Cl)cc1 0.54%
CCOc1ccccc1CNC(=O)C1CCN(c2nn3c(=O)cc(C)nc3s2)CC1 10.9%
O=[N+]([O-])c1ccc(-n2nnnc2CN2CCOCC2)cc1 8.87%
C/C(=N\O)c1ccc2c3ccccc3n(C)c2c1 11%
COc1ccc2c(c1)c1ccccc1n2C -2.65%
Cc1cc(N2CCOCC2)nc(SCc2c(Cl)cccc2Cl)n1 8.06%
O=C(O)C1CCN(Cc2ccccn2)CC1 4.54%
Clc1ccc(CN2CCC(Cc3ccccc3)CC2)cc1 14.2%
O=c1ccn([C@H]2C[C@H](O)[C@@H](CO)O2)c(=O)[nH]1 1.01%
CN(CC(=O)NCC(=O)Nc1ccc(F)cc1)C1CCS(=O)(=O)C1 (stereo not given) 3.81%
COc1ccc2c(c1)C(c1ccccc1)=NNC(c1ccco1)=N2 2.48%
